Structures are written as SMILES. Results filed as inconclusive are left out. Activity calls are given as the source filed them. Unless noted, the call rests on the fitted dose curve; in most records, active means well fitted curve in the direction sought with a large enough effect; inconclusive means small, poorly fitted or top-dose-only effect, or another doubt; inactive means no such curve, though single readings can be large; an effect the other way counts as inactive or inconclusive.

Assay [1] has as its target Lysosomal acid glucosylceramidase (Homo sapiens) (UniProt P04062). Description: Glucocerebrosidase-p2 (AID 348; in the data active means potency below about 10 µM; further: potency means the concentration at half of the fitted maximal effect). The following applies: purified GBA, blue fluorogenic substrate, 40 min. The procedure, abridged:
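Normal human glucocerebrosidase (0.2 nM) with blue fluorogenic substrate (80 uM final) in citrate/phosphate pH 5.9 with 10mM sodium taurocholate, 0.01% tween-20; 40 min RT, NaOH/glycine stop; fluorescence Ex 365/Em 440; AC50 from a titration from 0.6 nM upwards.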

The nature of assay [2]: AP1 Signaling Pathway (AID 357; active means well fitted curve in either direction with a large enough effect, not every such curve was filed as active; further: on the % scale 0 is the no-effect control and ±100 the full control effect). The following applies: ME-180 AP-1-bla reporter, EGF-induced, beta-lactamase ratio, 5 h; at 7.69 µM (top of the series) unless noted. The procedure, abridged:
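ME-180 cells with beta-lactamase reporter under AP-1 response element, stimulated with EC50 EGF; compounds tested in titration series, 5 h at 37 °C. CCF4 substrate added 2.5 h at room temperature; 460/530 nm emission ratio gave %activity and AC50.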

The target of assay [3] is Cytochrome P450 1A2 (Homo sapiens) (UniProt P05177). The assay can be described thus: p450-cyp1a2 (AID 410; calls by dose curve; further: potency means the concentration at half of the fitted maximal effect). The procedure, abridged: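 O-Demethylation of luciferin 6' methyl ether by human CYP1A2 is monitored as luciferase luminescence. Substrate sits at Km (100uM); enzyme is 20nM. Values are scaled to 57 uM furafylline as maximal inhibition.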
A short description of assay [4]: NFAT Signaling Pathway (AID 444; active means well fitted curve in either direction with a large enough effect, not every such curve was filed as active;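 further: carbachol stimulus at about its EC50 of 1 µM final; on the % scale 0 is the no-effect control and ±100 the full control effect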). The following applies: Jurkat NFAT-bla M1, carbachol, beta-lactamase ratio, 5 h; at 7.69 µM (top of the series) unless noted. In short, it runs like this: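 Jurkat cells carrying an NFAT-driven β-lactamase reporter and co-transfected muscarinic M1 receptor were treated with compound plus carbachol (1 uM final, an EC50 level) for 5 h at 37 °C. CCF4 loading followed for 1 h at RT; 460/530 nm ratio gave %activity.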

Assay [5] in a line: Stat Signaling Pathway (AID 446; active means well fitted curve in either direction with a large enough effect, not every such curve was filed as active;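 further: ME-180 cervical cancer cells given 40 pM IL-6 alongside compound; SIE-controlled beta-lactamase reporter measured as 460/530 nm FRET emission ratio; on the % scale 0 is the no-effect control and ±100 the full control effect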). As to conditions: ME-180 (cervical carcinoma) SIE beta-lactamase reporter, IL-6 stimulated, 5 h; at 7.69 µM (top of the series) unless noted. In short, it runs like this:
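Emission at 460 and 530 nm (excitation 405 nm) reports SIE-controlled beta-lactamase in ME-180 cells. Cells received compound with 40 pM IL-6 for 5 hrs at 37 C; data scaled between 300 pM IL-6 and 125 nM JAK-inhibitor controls.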

In assay [6] the target is Glucocorticoid receptor (Homo sapiens) (UniProt P04150). The assay can be described thus: GR-GFP Redistribution (AID 450;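 active means compounds whose dose series gives a full or clear partial fitted curve of increased nuclear translocation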; further: potency means the concentration at half of the fitted maximal effect). The following applies: U2OS GR-GFP nuclear translocation, laser cytometry, 2 h.
The target is the same in assay [7]. Description: GR-EFC Redistribution (AID 451; calls by dose curve; further: potency means the concentration at half of the fitted maximal effect). The following applies: CHO-K1 GR-EFC translocation, beta-gal luminescence, 2 h. In short, it runs like this:
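CHO-K1 cells stably expressing nuclear-localized β-gal enzyme acceptor and GR fused C-terminally to the enzyme donor fragment; ligand-driven nuclear translocation restores β-gal by complementation. Compounds titrated up to 46 uM final, 2 h at 37 °C; luminescence read.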

Assay [8] has as its target Mitogen-activated protein kinase 10 (Mus musculus) (UniProt Q61831). Description: JNK3 AlphaScreen Assay (AID 530; active means well fitted curve in either direction with a large enough effect, not every such curve was filed as active;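 further: kinase came from lysate of stimulated human HepG2 cells; signal reports phosphorylation of biotinylated GST-cJun 1-79 at Ser73 with 10 µM ATP; on the % scale 0 is the no-effect control and ±100 the full control effect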). The procedure, abridged: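 Phosphorylation of biotinylated GST-cJun(1-79) at Ser73 is measured by AlphaScreen proximity luminescence. Enzyme is JNK3 in HepG2 lysates activated with interleukin-1beta and tumor necrosis factor alpha; ATP is 10 uM final.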
(Alpha assays give light when donor and acceptor beads are brought close together.)

Assay [9] deals with 3',5'-cyclic-AMP phosphodiesterase 4B (Homo sapiens) (UniProt Q07343). The assay can be described thus: qHTS Assay for Inhibitors of PDE-IV (AID 607; active means well fitted activation curve with a large enough effect in the main read-out, with a control signal flat, not every such curve was filed as active; further: % of control where 0% means no effect). In short, it runs like this: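 The readout is membrane depolarisation from a cAMP-sensing CNG channel, detected with a potential dye at ex 535/em 590. Cells were HEK293-derived (endogenous PDE-IV) at 1000 cells/well, titrated up to 22.9 uM final.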
A general note: qHTS replaces the single test concentration by a dilution series.

Assay [10] in a line: qHTS Assay for Lipid Storage Modulators (AID 1519; calls by dose curve). The following applies: Drosophila S3 cells, BODIPY lipid droplet/cell ratio, laser cytometry, cells loaded with oleic acid; for activity change, negative = inhibition: at 57.5 µM (top of the series). In short, it runs like this: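 Cells seeded at 5,000 per well were treated with compounds over a concentration series and loaded with oleic acid (400 uM, as added). Lipid droplet fluorescence (488 nm excitation, 500-530 nm channel) was read by laser-scanning cytometry and normalized to 20 uM Triacsin C.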

Assay [11] has as its target Dual specificity protein kinase CLK4 (Homo sapiens) (UniProt Q9HAZ1). The assay can be described thus: qHTS Assay for Inhibitors of CDC-like Kinase 4 (Kinase-Glo Assay) (AID 1770). Further: on the % scale 0 is the no-effect control and ±100 the full control effect; nearly all actives have a fitted effect of over 65% in size. The procedure, abridged:
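Readout: Kinase-Glo luminescence from ATP left after a 4.5 h room-temperature reaction of 25 nM Clk4 with 100 uM RS peptide and 1 uM ATP (final). Buffer: 25 mM Tris pH 7.5, 10 mM MgCl2.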

For assay [12] the target is unchanged. Description: qHTS Assay for Inhibitors of CDC-like Kinase 4 (ADP-Glo Assay) (AID 1771). Further: on the % scale 0 is the no-effect control and ±100 the full control effect; nearly all actives have a fitted effect of over 70% in size. In short, it runs like this: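 Compounds are pin-transferred onto substrate mix (100 uM RS peptide, 1 uM ATP), then 25 nM Clk4 is added. After 1 hr at room temperature, ADP-Glo reagent runs 45 min, detection reagent 30 min, then luminescence is read.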
Assay [13] shares this target. The assay can be described thus: qHTS Assay for Inhibitors of CDC-like Kinase 4 (ADP-FP Assay) (AID 1795).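 Further: recombinant human CLK4 phosphorylating RS repeat peptide at 1 µM ATP; on the % scale 0 is the no-effect control and ±100 the full control effect; nearly all actives have a fitted effect of over 60% in size.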 In short, it runs like this:
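FP readout: Orange Transcreener ADP2 tracer (4 nM) plus ADP antibody, read after 30 min at room temperature. Kinase step: 6.25 nM Clk4, 100 uM RS peptide, 1 uM ATP, pH 7.5, 1 h.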

In assay [14] the target is Ubiquitin carboxyl-terminal hydrolase 1 (Homo sapiens) (UniProt O94782). The assay can be described thus: Inhibitors of USP1/UAF1: Pilot qHTS (AID 504865).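 Further: rhodamine fluorescence freed from ubiquitin-rhodamine substrate followed over time; top concentration of the series differs between compounds; on the % scale 0 is the no-effect control and ±100 the full control effect; nearly all actives have a fitted effect of over 35% in size.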 In short, it runs like this:
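1nM USP1/UAF1 + cpd, 15 min RT; start w/ Ub-Rho 150nM final; kinetic FL 480/540 nm, 6 reads q60 s. Buffer 50mM HEPES pH 7.8, 0.5mM EDTA, 1mM TCEP, 0.01% Tween-20, 0.1 mg/ml BSA.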

Assay [15] in a line: Primary qHTS for small molecule stabilizers of the endoplasmic reticulum resident proteome: Secreted ER Calcium Modulated Protein (SERCaMP) assay (AID 1508630). Further: on the % scale 0 is the no-effect control and ±100 the full control effect. In short, it runs like this: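 The SH-SY5Y reporter protocol was run at 3 concentrations up to 38.3 uM (primary) or 11 concentrations (follow-up): 16 h compound, 100 nM thapsigargin for 4 h, then extracellular luciferase luminescence.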

In assay [16] the target is Cytochrome P450 3A4 (Homo sapiens) (UniProt P08684). The assay can be described thus: qHTS Assay for Inhibitors and Substrates of Cytochrome P450 3A4 (AID 884). Further: potency means the concentration at half of the fitted maximal effect; nearly all actives have a fitted effect of over 50% in size. In short, it runs like this: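 Luminescent readout of luciferin produced by CYP3A4 (20 nM) dealkylation of Luciferin-PPXE, 25 uM (its KM). NADPH-driven reaction ran 60 min at RT after 10 min compound preincubation; data scaled to 57 uM ketoconazole as 100% inhibition.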

Assay [17] shares this target. The assay can be described thus: qHTS Assay for Activators of Cytochrome P450 3A4 (AID 885). Further: nearly all actives have a fitted effect of over 65% in size. The procedure, abridged: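 Activators are scored by enhanced luminescence from CYP3A4 conversion of luciferin-PPXE (25uM, equal to KM) to luciferin, after 60 min at RT with an NADPH-regenerating system.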
The target of assay [18] is Rap guanine nucleotide exchange factor 3 (Homo sapiens) (UniProt O95398). Description: Confirmatory qHTS for antagonist of cAMP-regulated guanine nucleotide exchange factor 3 (EPAC1) (AID 1645880).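 Further: plate controls were DMSO only for no effect and full effect of the ATA control for full effect; nearly all actives have a fitted effect of over 55% in size.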 The procedure, abridged: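 Released BODIPY-GDP fluoresces less than Rap1-bound BODIPY-GDP; the signal is followed at 480/540 nm at 5-min intervals over 30 min, after 5 min at room temperature. Reactions contain 100 nM EPAC1, 250 nM RAP1B-BODIPY-GDP and 50 uM GDP; results are normalized to ATA and DMSO.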

For assay [19], the target named is Rap guanine nucleotide exchange factor 4 (Homo sapiens) (UniProt Q8WZA2). The assay can be described thus: Confirmatory qHTS for antagonist of cAMP-regulated guanine nucleotide exchange factor 4 (EPAC2) (AID 1645885). Further: on the % scale 0 is the no-effect control and ±100 the full control effect; nearly all actives have a fitted effect of over 25% in size.
The mark [20] stands for this setting: measured here: cell count channel max response.
Setting [21] is: measured here: lipid channel max response.

Chain of Lysosomal acid glucosylceramidase (Homo sapiens) (P04062 whole entry, looked up): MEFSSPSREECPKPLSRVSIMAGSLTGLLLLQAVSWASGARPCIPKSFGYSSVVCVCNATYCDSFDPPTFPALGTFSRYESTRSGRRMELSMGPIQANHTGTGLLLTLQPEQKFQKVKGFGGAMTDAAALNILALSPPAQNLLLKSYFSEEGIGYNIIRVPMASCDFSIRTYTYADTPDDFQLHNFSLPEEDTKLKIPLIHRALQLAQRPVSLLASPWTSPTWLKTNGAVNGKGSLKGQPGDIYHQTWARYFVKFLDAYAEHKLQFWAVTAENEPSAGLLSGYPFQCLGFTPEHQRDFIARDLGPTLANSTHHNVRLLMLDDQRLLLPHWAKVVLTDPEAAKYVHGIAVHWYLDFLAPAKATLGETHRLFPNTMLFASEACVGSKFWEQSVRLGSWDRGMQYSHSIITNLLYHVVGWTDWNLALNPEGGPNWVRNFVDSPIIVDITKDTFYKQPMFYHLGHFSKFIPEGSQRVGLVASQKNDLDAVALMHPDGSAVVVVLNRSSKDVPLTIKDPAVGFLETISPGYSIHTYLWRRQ
Chain of Ubiquitin carboxyl-terminal hydrolase 1 (Homo sapiens) (O94782 whole entry, looked up): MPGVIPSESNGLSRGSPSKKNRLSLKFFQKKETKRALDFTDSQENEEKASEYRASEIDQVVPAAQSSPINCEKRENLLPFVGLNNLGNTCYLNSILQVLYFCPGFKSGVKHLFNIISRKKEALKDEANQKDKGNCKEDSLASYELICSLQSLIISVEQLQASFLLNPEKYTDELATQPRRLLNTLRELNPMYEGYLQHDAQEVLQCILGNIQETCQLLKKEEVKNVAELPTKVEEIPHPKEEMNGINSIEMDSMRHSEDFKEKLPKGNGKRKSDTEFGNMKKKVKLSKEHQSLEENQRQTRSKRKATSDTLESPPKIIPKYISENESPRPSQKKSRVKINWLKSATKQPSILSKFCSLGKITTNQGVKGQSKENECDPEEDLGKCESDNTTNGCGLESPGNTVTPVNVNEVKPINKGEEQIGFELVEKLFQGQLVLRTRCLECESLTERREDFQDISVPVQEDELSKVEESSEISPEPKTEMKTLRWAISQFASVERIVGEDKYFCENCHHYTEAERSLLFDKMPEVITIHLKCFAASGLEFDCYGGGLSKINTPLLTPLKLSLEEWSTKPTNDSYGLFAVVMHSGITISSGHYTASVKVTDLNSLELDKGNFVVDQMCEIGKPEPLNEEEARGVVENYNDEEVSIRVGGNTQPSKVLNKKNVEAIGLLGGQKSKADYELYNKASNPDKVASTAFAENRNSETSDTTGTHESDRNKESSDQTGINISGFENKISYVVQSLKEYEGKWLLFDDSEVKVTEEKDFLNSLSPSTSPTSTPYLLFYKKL
Chain of Cytochrome P450 1A2 (Homo sapiens) (P05177 whole entry, looked up): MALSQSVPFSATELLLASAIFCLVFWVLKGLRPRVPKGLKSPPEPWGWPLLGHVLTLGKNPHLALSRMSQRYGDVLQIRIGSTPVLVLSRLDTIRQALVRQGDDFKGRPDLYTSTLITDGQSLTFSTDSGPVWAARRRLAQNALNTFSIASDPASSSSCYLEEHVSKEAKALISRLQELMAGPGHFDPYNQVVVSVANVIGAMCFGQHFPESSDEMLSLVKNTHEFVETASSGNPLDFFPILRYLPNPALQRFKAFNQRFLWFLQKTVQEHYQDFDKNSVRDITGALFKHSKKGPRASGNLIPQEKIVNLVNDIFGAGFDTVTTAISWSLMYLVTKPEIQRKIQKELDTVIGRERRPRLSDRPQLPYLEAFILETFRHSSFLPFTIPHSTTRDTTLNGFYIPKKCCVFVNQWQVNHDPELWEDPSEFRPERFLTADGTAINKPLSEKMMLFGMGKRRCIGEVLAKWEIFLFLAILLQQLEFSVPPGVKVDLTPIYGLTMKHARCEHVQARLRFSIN
Chain of Glucocorticoid receptor (Homo sapiens) (P04150 whole entry, looked up): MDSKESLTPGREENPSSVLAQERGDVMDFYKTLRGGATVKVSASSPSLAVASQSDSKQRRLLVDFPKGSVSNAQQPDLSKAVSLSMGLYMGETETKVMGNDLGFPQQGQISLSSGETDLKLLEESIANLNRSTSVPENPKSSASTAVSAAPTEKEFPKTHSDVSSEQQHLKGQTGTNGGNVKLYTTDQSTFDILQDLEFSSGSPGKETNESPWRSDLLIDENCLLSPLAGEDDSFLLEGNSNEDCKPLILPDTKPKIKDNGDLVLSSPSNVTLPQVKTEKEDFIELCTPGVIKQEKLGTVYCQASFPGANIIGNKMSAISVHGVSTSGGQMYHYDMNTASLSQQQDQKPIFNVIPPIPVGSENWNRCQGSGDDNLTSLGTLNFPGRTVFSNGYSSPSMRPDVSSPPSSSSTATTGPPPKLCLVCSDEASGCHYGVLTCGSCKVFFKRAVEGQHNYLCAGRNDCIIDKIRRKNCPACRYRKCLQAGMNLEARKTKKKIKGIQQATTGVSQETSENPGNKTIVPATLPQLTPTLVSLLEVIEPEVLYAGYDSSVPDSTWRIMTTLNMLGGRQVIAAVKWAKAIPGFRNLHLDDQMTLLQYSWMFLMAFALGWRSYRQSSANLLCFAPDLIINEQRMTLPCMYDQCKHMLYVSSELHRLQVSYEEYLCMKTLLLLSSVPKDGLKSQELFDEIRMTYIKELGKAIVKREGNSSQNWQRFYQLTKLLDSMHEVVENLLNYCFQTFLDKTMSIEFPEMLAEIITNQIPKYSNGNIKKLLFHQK
Chain of 3',5'-cyclic-AMP phosphodiesterase 4B (Homo sapiens) (Q07343 whole entry, looked up): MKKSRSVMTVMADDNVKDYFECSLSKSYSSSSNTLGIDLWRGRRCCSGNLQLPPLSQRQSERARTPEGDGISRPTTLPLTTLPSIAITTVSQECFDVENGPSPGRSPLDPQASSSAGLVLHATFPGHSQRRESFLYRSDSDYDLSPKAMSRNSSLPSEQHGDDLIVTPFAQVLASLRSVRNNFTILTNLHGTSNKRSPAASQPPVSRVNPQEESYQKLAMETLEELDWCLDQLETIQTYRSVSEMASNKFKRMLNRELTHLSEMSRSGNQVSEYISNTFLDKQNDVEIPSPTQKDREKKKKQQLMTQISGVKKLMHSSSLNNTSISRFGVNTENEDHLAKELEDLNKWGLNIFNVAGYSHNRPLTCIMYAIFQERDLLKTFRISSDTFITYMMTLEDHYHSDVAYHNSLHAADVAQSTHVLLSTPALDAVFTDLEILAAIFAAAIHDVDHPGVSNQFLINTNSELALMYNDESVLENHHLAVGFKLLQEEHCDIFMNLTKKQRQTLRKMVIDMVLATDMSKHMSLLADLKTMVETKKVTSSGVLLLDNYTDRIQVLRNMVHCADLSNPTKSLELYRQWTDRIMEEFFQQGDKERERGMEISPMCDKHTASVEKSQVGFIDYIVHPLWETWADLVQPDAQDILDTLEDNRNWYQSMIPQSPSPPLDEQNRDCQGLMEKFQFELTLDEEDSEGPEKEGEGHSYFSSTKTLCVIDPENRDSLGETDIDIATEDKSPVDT
Chain of Dual specificity protein kinase CLK4 (Homo sapiens) (Q9HAZ1 whole entry, looked up): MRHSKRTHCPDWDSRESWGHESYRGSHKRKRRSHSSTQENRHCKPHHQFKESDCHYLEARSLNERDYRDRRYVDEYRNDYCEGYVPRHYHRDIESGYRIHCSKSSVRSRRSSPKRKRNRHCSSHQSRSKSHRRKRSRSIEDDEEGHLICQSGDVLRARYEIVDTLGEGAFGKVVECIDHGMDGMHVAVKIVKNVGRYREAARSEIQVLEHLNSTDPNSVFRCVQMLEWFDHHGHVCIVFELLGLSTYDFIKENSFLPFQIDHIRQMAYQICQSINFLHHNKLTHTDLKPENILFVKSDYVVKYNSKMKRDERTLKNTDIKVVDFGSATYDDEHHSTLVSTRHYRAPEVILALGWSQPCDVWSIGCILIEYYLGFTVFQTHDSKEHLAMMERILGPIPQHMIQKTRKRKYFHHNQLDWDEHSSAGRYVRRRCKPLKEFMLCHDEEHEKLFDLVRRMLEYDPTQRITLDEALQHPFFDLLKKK
Chain of Cytochrome P450 3A4 (Homo sapiens) (P08684 whole entry, looked up): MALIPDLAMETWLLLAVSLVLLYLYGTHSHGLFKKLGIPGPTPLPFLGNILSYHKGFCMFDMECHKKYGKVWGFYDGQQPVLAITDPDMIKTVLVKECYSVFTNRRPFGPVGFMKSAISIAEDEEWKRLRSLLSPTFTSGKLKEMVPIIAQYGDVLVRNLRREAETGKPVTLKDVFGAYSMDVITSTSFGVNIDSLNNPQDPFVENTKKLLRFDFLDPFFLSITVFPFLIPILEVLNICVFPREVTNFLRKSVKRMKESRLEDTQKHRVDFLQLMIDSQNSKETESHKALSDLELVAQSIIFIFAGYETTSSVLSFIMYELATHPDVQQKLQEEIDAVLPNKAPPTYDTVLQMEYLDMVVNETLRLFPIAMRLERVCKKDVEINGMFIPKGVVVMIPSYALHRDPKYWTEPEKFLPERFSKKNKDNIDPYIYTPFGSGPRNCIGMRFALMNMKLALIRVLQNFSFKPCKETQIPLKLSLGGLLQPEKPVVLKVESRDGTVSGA

Turning to `Cc1noc(C)c1-c1cc(N(C)Cc2ccco2)ncn1`, the Potency was > 11.4 µM (inactive) in assay [1], 3.16 µM (active) in assay [3], > 46 µM (inactive) in assay [6] and > 46 µM (inactive) in assay [7]. Further, the results for the activity change, negative = inhibition in assay [2], in assay [4] and in assay [10] were 1.26% (inactive), -16% (inactive) and 2.86% (inactive), respectively. Besides, in assay [5], the activity, negative = inhibition is 6.33% (inactive). Moreover, the result in assay [8] was inactive. For the same compound, the Potency entry in assay [9], in assay [11], in assay [12], in assay [13], in [14] and in assay [15] was “inactive” in each case. Also, the values for the max response in assay [10] (setting [20]) and in assay [10] (setting [21]) were 13.8% and 17.9%, respectively.

With `Cn1cc(-c2nc3cnc(Oc4ccccc4)nc3n(C)c2=O)c2ccccc21`, the Potency was > 11.4 µM (inactive) in assay [1], 12.6 µM (active) in assay [3], > 9.22 µM (inactive) in assay [6] and > 46 µM (inactive) in assay [7]. Moreover, the activity change, negative = inhibition was 0.766% (inactive) in assay [2], -2.6% (inactive) in [4] and -0.452% (inactive) in [10]. In assay [5], the activity, negative = inhibition is 24.9% (inactive). Besides, the result in assay [8] was inactive. The max response in assay [10] (setting [20]) was 14.6%; in assay [10] (setting [21]) it was 18.4%. Besides, the Potency entry in assay [11], in assay [12], in assay [13], in assay [14] and in [15] was “inactive” each time.

With `COCCn1c(=O)c(-c2cccs2)nc2cnc(N(C)C)nc21`, the Potency in assay [1] is > 11.4 µM (inactive); in assay [3], 2 µM (active); in [6], > 9.22 µM (inactive); in assay [7], > 46 µM (inactive); in [16], 7.94 µM (active). The activity change, negative = inhibition in assay [2] is -5.67% (inactive); in assay [4], 10.2% (inactive); in [10], 3.99% (inactive). Also, in assay [5], the activity, negative = inhibition was -4.44% (inactive). Also, the outcome in assay [8] was inactive. The Potency result in assay [9], in [17], in assay [11], in [12], in assay [13] and in assay [15] was “inactive” each time. The Potency result in assay [18] and in assay [19] was “inactive” each time. Further, the max response in [10] (setting [20]) is 26.2%; in assay [10] (setting [21]), 28.7%.

For `COc1ncc2nc(-c3cc(F)cc(F)c3)c(=O)n(-c3ccccc3)c2n1`, the Potency in assay [1] was > 11.4 µM (inactive); in assay [3], 1.26 µM (active); in [6], > 9.22 µM (inactive); in assay [7], > 46 µM (inactive). For the same compound, the activity change, negative = inhibition was -20.2% (inactive) in assay [2], -3.83% (inactive) in assay [4] and 3.41% (inactive) in assay [10]. In addition, the activity, negative = inhibition in [5] is -1.05% (inactive). The outcome in assay [8] was inactive. For the same compound, the Potency entry in [9], in [11], in [12], in assay [13], in [14] and in assay [15] was “inactive” each time. Moreover, the max response in assay [10] (setting [20]) came out at 11.4%; in assay [10] (setting [21]) it was 11.8%.

For the origin of these results see PubChem BioAssay (NCATS).
